Inhibition data for 39 compounds are collected here from PubChem BioAssay AID2330 (Broad Institute, 2010).

Each structure is given as a SMILES string. About 2,800 (7.6%) of roughly 37,000 compounds were called active. Not shown: some 1% with an inconclusive outcome. No stated cut-off is given here; in the data, active means inhibition above about 80%; inconclusive means no clear call, values can overlap the other calls; inactive means below that. Many of the other results were omitted from the sample, so actives are more common in it than they were.

This experiment in a line: NOMO-1 AML cell viability reduction, primary screen, STK33 inhibitor project, CellTiter-Glo luminescence (AID 2330). The following applies: NOMO-1 AML viability, 72 h, stronger effect = higher value, concentration not given here. On the technique in general: Cellular ATP, detected with luciferase, serves as a proxy for viable cell number.
`C[C@H]1CN([C@@H](C)CO)C(=O)c2cccc(NC(=O)NC3CCCCC3)c2O[C@H]1CN(C)CC1CCCCC1`: the inhibition is 15.4% (inactive). The figure for `C[C@H]1CN([C@@H](C)CO)C(=O)c2cccc(NC(=O)c3ccc(-c4nccs4)cc3)c2O[C@H]1CN(C)Cc1ccc(C(=O)O)cc1` is 23.4% (inactive); for `C[C@@H]1CN([C@H](C)CO)C(=O)Cc2cc(NC(=O)CCN3CCOCC3)ccc2O[C@@H]1CN(C)S(C)(=O)=O` it is 5.67% (inactive).

On to `C[C@H](CO)N1C[C@H](C)[C@H](CN(C)Cc2ccc(C(F)(F)F)cc2)Oc2ccc(N(C)C)cc2CC1=O`, for which the inhibition is 14.9% (inactive). As for `OC(c1nc2ccccc2[nH]1)C(O)C(O)C(O)c1nc2ccccc2[nH]1` (centres undefined), the inhibition is -2.04% (inactive).

For `COc1cc2c(cc1NC(=O)CN(C)S(=O)(=O)c1ccc(Br)cc1)oc1ccccc12`, the inhibition was -7.24% (inactive). The figure for `C[C@@H]1CN([C@H](C)CO)C(=O)c2cc(NC(=O)Cn3cnnn3)ccc2O[C@@H]1CN(C)Cc1ccc(C(F)(F)F)cc1` is 21.9% (inactive).

Turning to `C[C@H]1CN([C@@H](C)CO)C(=O)c2cccc(NC(=O)Nc3ccc(C(F)(F)F)cc3)c2O[C@H]1CN(C)S(=O)(=O)c1ccccc1`, the inhibition was 54.4% (inactive). Next, `COc1ccc(S(=O)(=O)N(C)C[C@@H]2Oc3ccc(NC(=O)C4CC4)cc3CC(=O)N([C@@H](C)CO)C[C@@H]2C)cc1`: -0.988% (inactive); `C[C@H]1CN([C@@H](C)CO)C(=O)c2cccc(NS(=O)(=O)c3ccccc3)c2O[C@@H]1CN(C)S(=O)(=O)c1cn(C)cn1`: -9.26% (inactive). Take `C[C@@H]1CN([C@H](C)CO)C(=O)Cc2cc(NC(=O)C3CCCCC3)ccc2O[C@@H]1CN(C)Cc1ccc(C(F)(F)F)cc1`: the inhibition is 101% (active). The figure for `COc1ccc(NC(=S)SC)cc1OC` is 87.2% (active). Take `C[C@@H]1CN([C@@H](C)CO)C(=O)c2cccc(NC(=O)Nc3ccc(C(F)(F)F)cc3)c2O[C@@H]1CN(C)S(=O)(=O)c1cccs1`: the inhibition was 96.7% (active). Next, `CC(C)NC(=O)Nc1ccc2c(c1)C(=O)N([C@@H](C)CO)C[C@@H](C)[C@H](CN(C)C(=O)NC1CCCCC1)O2`: 30.5% (inactive); `C[C@@H]1CN([C@@H](C)CO)C(=O)c2cccc(NC(=O)CCCCCC(=O)Nc3ccccc3N)c2O[C@H]1CN(C)C(=O)Nc1cccc2ccccc12`: 10.8% (inactive). Next, `CCOC(=O)c1c(NC(=O)Cn2nc([N+](=O)[O-])c(Br)c2C)sc2c1CCCC2`: 41.4% (inactive); `Cc1noc(C)c1NC(=O)Nc1ccc2c(c1)C(=O)N([C@@H](C)CO)C[C@H](C)[C@@H](CN(C)C)O2`: 17.2% (inactive). As to `COc1cc(O[C@@H]2O[C@H](CO[C@H]3OC[C@](O)(COC(=O)c4ccc(O)c(OC)c4)[C@H]3O)[C@@H](O)[C@H](O)[C@H]2O)ccc1O`, the inhibition is 120% (active). `O=C(O)C1CC=CCC1C(=O)Nc1ccc(C(=O)N2CCCCC2)c(Cl)c1` (centres undefined): the inhibition was 2.77% (inactive). Next, `C[C@@H]1CN([C@H](C)CO)C(=O)c2cccc(NC(=O)CCCCCC(=O)Nc3ccccc3N)c2O[C@H]1CN(C)CC1CCCCC1`: 139% (active); `Cc1noc(C)c1NC(=O)Nc1ccc2c(c1)C(=O)N([C@H](C)CO)C[C@H](C)[C@H](CN(C)Cc1ccc(Oc3ccccc3)cc1)O2`: 30% (inactive). The figure for `Cc1ccc(S(=O)(=O)N(C)C[C@@H]2Oc3ccc(NC(=O)Cc4ccccc4)cc3CC(=O)N([C@H](C)CO)C[C@H]2C)cc1` is 53.4% (inactive).

In the case of `C[C@@H]1CN([C@@H](C)CO)C(=O)c2cc(NS(=O)(=O)c3ccccc3)ccc2O[C@@H]1CN(C)Cc1ccc(C(=O)O)cc1`, the inhibition is 28.2% (inactive). Take `N#C/C(=C\c1ccc(O)c(O)c1)C(N)=O`: the inhibition is 44.4% (inactive). With `COc1ccc(CCn2c(C)nc(=O)c(-c3ccccc3)c2C)cc1OC`, the inhibition was 2.96% (inactive). The figure for `C[C@@H]1CN([C@@H](C)CO)C(=O)c2cc(NC(=O)c3ccncc3)ccc2O[C@@H]1CN(C)Cc1ccncc1` is -12.5% (inactive); for `C[C@@H]1CN([C@@H](C)CO)C(=O)c2cccc(NC(=O)Nc3ccc(F)cc3)c2O[C@H]1CN(C)C(=O)Nc1ccc(F)cc1` it is -5.44% (inactive); for `C[C@@H]1CN([C@H](C)CO)C(=O)c2cccc(NC(=O)c3cnccn3)c2O[C@@H]1CN(C)Cc1ccc(C(=O)Nc2ccccc2N)cc1` it is 126% (active). With `C[C@H]1CN([C@@H](C)CO)C(=O)Cc2cc(NC(=O)NC3CCCCC3)ccc2O[C@@H]1CN(C)Cc1ccc(Oc2ccccc2)cc1`, the inhibition was 94.9% (active). Consider `Cc1noc(C)c1NC(=O)Nc1ccc2c(c1)C(=O)N([C@@H](C)CO)C[C@H](C)[C@H](CN(C)Cc1ccc(-c3ccccc3)cc1)O2`, for which the inhibition was 28.6% (inactive). Next, `C[C@H]1CN([C@@H](C)CO)C(=O)Cc2cc(NS(=O)(=O)c3ccc(F)cc3)ccc2O[C@H]1CN(C)Cc1ccc(C(F)(F)F)cc1`: 34.1% (inactive). Next, `C[C@@H]1CN([C@H](C)CO)C(=O)c2cc(NC(=O)Nc3ccc(C(F)(F)F)cc3)ccc2O[C@H]1CN(C)C(=O)Nc1ccccc1`: 24.7% (inactive). Next, `COc1ccc(NC(=O)c2ccc(OCC(=O)Nc3ccccc3F)cc2)cc1Cl`: 19.2% (inactive). Regarding `C[C@@H]1CCCCO[C@H](CN(C)S(=O)(=O)c2cccs2)[C@@H](C)CN([C@H](C)CO)C(=O)c2cc(NC(=O)Nc3ccccc3)ccc2O1`, the inhibition is 11.8% (inactive). Next, `C[C@@H]1CC[C@]2(C(=O)O)CC[C@]3(C)C(=CCC4[C@@]5(C)CC[C@H](O)[C@](C)(C(=O)O)C5CC[C@]43C)C2[C@]1(C)O` (some centres undefined): 29.2% (inactive); `O=C(CSc1ncnc2sc3c(c12)CCCC3)Nc1ccc(F)c(Cl)c1`: -1.63% (inactive); `C[C@H](CO)N1C[C@H](C)[C@H](CN(C)C(=O)NC2CCCCC2)Oc2ccc(NC(=O)c3ccncc3)cc2CC1=O`: -3.17% (inactive). The figure for `CCc1cc(C(=O)OC)c(NC(=S)Nc2ccc(OC)cc2[N+](=O)[O-])s1` is 22.2% (inactive); for `Cn1c(OCc2cccnc2)nc2c1c(=O)n(Cc1ccc(Cl)c(Cl)c1)c(=O)n2C` it is 27.8% (inactive).

The term inhibition denotes the drop in the measured response relative to a control, in per cent.
